Measurements: PubChem BioAssay (NCI)
About 83,000 compounds went through this panel and 20% of them were active in at least one assay; those are over-represented in the sample as a whole.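 Each cell line was grown in a 96-well plate and treated with one concentration of compound for 48 hours. Values below 10 were considered active.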 Values without a mark were called inactive. Activity calls are given as the source filed them.

Legend:
Assay in all cases: NCI-60 one-dose screen, 48 h (100 = growth as untreated, 0 = no growth, -100 = all killed)
Conditions in all cases: 10 µM unless noted
[1] = test system: SR leukemia
[2] = test system: RPMI-8226 leukemia
[3] = test system: OVCAR-8 ovarian
[4] = test system: OVCAR-5 ovarian
[5] = test system: OVCAR-4 ovarian
[6] = test system: SK-OV-3 ovarian
[7] = test system: IGROV1 ovarian
[8] = test system: OVCAR-3 ovarian
[9] = test system: HS 578T breast
[10] = test system: NCI/ADR-RES ovarian
[11] = test system: T-47D breast
[12] = test system: BT-549 breast
[13] = test system: MDA-MB-435 melanoma
[14] = test system: SW-620 colon
[15] = test system: MCF7 breast
[16] = test system: HCT-116 colon
[17] = test system: HCC-2998 colon
[18] = test system: KM12 colon

Structure (SMILES) | growth [1] | growth [2] | growth [3] | growth [4] | growth [5] | growth [6] | growth [7] | growth [8] | growth [9] | growth [10] | growth [11] | growth [12] | growth [13] | growth [14] | growth [15] | growth [16] | growth [17] | growth [18]
O=Cc1ccccc1C(=O)O | 89.8% | 106% | 104% | 97.9% | 92.6% | 104% | 110% | 102% | 100% | 104% | 97.2% | 102% | 96.6% | 102% | 93.7% | 99.6% | 98.1% | 97.9%
CC(=O)[C@H]1CC[C@H]2[C@@H]3C[C@H](C)C4=CC(=O)CC[C@]4(C)[C@H]3C(=O)C[C@]12C | 97.5% | 97.3% | 101% | 103% | 102% | 98% | 98.6% | 110% | 103% | 98.7% | 87.5% | 98% | 119% | 98.6% | 99.3% | 93.1% | – | 110%
COc1cc(/C=C/C(=O)C(C(=O)/C=C/c2ccc(OC(=O)CCNC34CC5CC(CC(C5)C3)C4)c(OC)c2)C(=O)CCNC23CC4CC(CC(C4)C2)C3)ccc1OC(=O)CCNC12CC3CC(CC(C3)C1)C2 (stereo not given) | -48.6% (active) | -51.6% (active) | 8.87% (active) | 37.8% | 25.8% | 42.8% | -33.2% (active) | 14.9% | 6.55% (active) | 41.7% | 41.6% | -24.2% (active) | -29.9% (active) | -22.7% (active) | 14.4% | -48.8% (active) | -48% (active) | -5.8% (active)
CSc1nc2nc3c(nc2c(=O)n1C)C(=O)c1ccccc1C3=O | 6.56% (active) | -20.2% (active) | -8.36% (active) | -91.7% (active) | -53% (active) | -22.2% (active) | -53% (active) | -63.8% (active) | -21.6% (active) | -4.99% (active) | -45.3% (active) | -94.8% (active) | -83.6% (active) | -55.7% (active) | -62.2% (active) | -37.6% (active) | -70.1% (active) | -64.2% (active)
CCN(CC)c1ccc(N=C2C=CC(=O)C=C2NC(C)=O)cc1 | 110% | 89.8% | 94% | 108% | 104% | 86.9% | 96.7% | 74.2% | 104% | 105% | 82.5% | 109% | 124% | 89% | 82.6% | 97.9% | – | 98.6%
Cc1ccccc1NC(=O)NC(CC(N)=O)c1ccc2c(c1)nc(-c1cccc(Oc3ccc(C(C)(C)C)cc3)c1)n2CCCN1CCCCC1C (stereo not given) | -33.9% (active) | -29.2% (active) | 3.11% (active) | 88.8% | 66.5% | 103% | 46.4% | 53.2% | 6.75% (active) | 94.3% | 47.4% | 93.7% | -53.7% (active) | -62.2% (active) | -76.3% (active) | -73.7% (active) | – | -35.3% (active)
CC(=O)OCC(=O)[C@@]1(O)CC[C@H]2[C@@H]3CCC4=CC(=O)CC[C@]4(C)[C@@]3(F)[C@@H](O)C[C@@]21C | 99.8% | 62.5% | 93.8% | 80.2% | 105% | 63.7% | 116% | 106% | 112% | 89.6% | 109% | 103% | 115% | 98.3% | 87.3% | 106% | – | 109%
Cc1ccc(/C=C(/C#N)n2nnc3ncccc32)cc1 | 15.2% | 7.18% (active) | -1.49% (active) | -20.3% (active) | 25.7% | 14.2% | 19.3% | -15% (active) | 0.782% (active) | 2.09% (active) | 5.39% (active) | 11.3% | -52.9% (active) | 9.59% (active) | 14.5% | 4.5% (active) | 15.7% | 24.6%
